Records with an inconclusive call do not appear. Activity calls are given as the source filed them. Rule for the calls: active = hit-call score of the fitted dose curve at least 0.9, where 1 is the maximum; inconclusive = response in the unintended direction; inactive = score below 0.9.
target: Retinoic acid receptor alpha (Homo sapiens) (UniProt P10276); test: NVS_NR_hRARa_Agonist: NovaScreen (NVS) Nuclear Receptor Binding Assay for human Retinoic Acid Alpha Receptor Agonism (RAR) (AID 2283361)
Sequence (P10276 whole entry, looked up): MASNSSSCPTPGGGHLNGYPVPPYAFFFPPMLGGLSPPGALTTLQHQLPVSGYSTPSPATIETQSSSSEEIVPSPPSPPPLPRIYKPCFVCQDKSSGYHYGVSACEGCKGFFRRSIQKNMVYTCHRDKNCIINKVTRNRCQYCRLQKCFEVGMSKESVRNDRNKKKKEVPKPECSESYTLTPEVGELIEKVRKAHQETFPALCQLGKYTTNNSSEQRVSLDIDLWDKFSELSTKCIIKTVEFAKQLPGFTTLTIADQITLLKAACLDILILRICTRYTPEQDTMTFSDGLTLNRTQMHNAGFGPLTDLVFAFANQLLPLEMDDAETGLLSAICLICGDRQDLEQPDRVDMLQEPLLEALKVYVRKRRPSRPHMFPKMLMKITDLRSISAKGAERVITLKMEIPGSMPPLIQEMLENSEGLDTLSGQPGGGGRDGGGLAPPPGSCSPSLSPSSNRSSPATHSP
Procedure, shortened: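 Cell-free TR-FRET binding readout with extracted receptor protein, read 2 hours after dosing; gain-of-signal fitted relative to DMSO. Screened in duplicate at 25 uM, actives then run in concentration-response.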

**Q.** With Cc1cc(S(=O)(=O)O)ccc1N=Nc1c(O)ccc2ccccc12 as the molecule, how does the AC50 read?
**A.** The AC50 was 23.5 µM (active).

**Q.** For O=C(CC(=O)c1ccccc1)c1ccccc1, which outcome is on record?
**A.** The outcome was “inactive”.

**Q.** [O-]n1ccccc1=S.[O-]n1ccccc1=S.[Zn+2] was tested. Which outcome did it give?
**A.** Its outcome is “inactive”.

target: human Thyroid Receptor Alpha (TRa), THRA (gene 7067) (UniProt P10827); test: NVS_NR_hTRa_Antagonist: NovaScreen (NVS) Nuclear Receptor Binding Assay for human Thyroid Receptor Alpha Antagonism (TRa) (AID 2283362);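 note: activity is loss of signal relative to DMSO baseline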
Sequence (P10827 whole entry, looked up): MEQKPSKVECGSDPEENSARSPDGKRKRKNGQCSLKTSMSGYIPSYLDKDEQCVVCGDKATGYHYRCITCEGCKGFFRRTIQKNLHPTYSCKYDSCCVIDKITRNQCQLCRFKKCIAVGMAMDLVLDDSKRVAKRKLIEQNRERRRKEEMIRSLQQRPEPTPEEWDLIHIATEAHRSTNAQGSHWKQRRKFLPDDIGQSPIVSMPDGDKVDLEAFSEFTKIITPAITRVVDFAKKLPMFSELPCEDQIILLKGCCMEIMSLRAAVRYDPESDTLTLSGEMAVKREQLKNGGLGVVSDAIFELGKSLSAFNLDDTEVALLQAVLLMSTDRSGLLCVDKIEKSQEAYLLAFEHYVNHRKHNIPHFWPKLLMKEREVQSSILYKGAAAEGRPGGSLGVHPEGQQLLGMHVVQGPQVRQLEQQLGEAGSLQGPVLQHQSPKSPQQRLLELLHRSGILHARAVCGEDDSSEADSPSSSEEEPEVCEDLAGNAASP
Procedure, shortened: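 Cell-free binding assay on extracted receptor protein, read 1 h after chemical dosing by AlphaLISA chemiluminescence; loss of signal relative to DMSO baseline marks antagonism. Primary screen ran in duplicate at 25 uM, with concentration series for actives.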

**Q.** Which AC50 does the source give for Cc1cc(S(=O)(=O)O)ccc1N=Nc1c(O)ccc2ccccc12 here?
**A.** Its AC50 is 17.6 µM (active).

**Q.** Which outcome does the source give for CC1(C)C(=O)N(Cl)C(=O)N1Br here?
**A.** The outcome was “inactive”.

**Q.** Which AC50 does the source give for COc1ccccc1N=Nc1c(S(=O)(=O)O)cc2cc(S(=O)(=O)O)cc(NC(C)=O)c2c1O here?
**A.** The AC50 was 8.29 µM (active).

**Q.** Which outcome does the source give for CC(CN=Cc1ccccc1O)N=Cc1ccccc1O (stereo unspecified) here?
**A.** Its outcome is “inactive”.

**Q.** [O-]n1ccccc1=S.[O-]n1ccccc1=S.[Zn+2] was tested. Which AC50 did it give?
**A.** Its AC50 is 1.1 µM (active).

target: Glucocorticoid receptor (Homo sapiens) (UniProt P04150); test: NVS_NR_hGR: NovaScreen (NVS) Nuclear Receptor Binding Assay for human Glucocorticoid Receptor (GR) (AID 2283363);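 for AC50: activity is loss of specific radioligand binding signal relative to DMSO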
Sequence (P04150 whole entry, looked up): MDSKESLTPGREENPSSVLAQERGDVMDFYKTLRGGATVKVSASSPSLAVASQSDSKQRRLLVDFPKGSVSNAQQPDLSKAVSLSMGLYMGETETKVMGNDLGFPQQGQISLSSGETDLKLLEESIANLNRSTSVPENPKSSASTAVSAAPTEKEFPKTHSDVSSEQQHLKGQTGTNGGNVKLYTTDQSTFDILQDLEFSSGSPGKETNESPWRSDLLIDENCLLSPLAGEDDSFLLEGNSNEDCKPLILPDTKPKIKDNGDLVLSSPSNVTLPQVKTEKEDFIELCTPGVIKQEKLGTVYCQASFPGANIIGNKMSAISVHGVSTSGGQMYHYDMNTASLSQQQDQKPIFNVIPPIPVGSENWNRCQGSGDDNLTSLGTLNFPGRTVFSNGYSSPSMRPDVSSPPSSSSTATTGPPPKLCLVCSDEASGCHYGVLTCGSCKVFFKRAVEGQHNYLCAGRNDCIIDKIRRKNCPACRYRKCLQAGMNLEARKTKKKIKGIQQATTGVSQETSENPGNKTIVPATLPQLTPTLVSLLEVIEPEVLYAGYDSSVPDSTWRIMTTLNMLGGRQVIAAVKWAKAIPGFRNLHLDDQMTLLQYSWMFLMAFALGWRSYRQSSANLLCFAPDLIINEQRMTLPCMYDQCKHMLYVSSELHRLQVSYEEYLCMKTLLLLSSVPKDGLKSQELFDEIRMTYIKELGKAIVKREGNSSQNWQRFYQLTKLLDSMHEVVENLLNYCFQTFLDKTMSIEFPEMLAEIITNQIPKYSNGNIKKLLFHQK
Procedure, shortened: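 Cell-free radioligand displacement assay on extracted human GR, read 16 h after dosing by filter-based scintillation counting. Screened in duplicate at 25 uM, then concentration series for actives; loss of signal versus DMSO baseline.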

**Q.** With CCOc1ccc(NC(=O)CC(C)=O)cc1 as the molecule, how does the AC50 read?
**A.** The AC50 was 1.99 µM (active).

**Q.** For Cc1ccc(S(N)(=O)=O)cc1, which outcome is on record?
**A.** Its outcome is “inactive”.

**Q.** How did the outcome turn out when CCC(=O)O[C@@H]1C[C@H]2CC[C@]1(C)C2(C)C was run?
**A.** Its outcome is “inactive”.

**Q.** With CCCCCCCCc1ccc(S(=O)(=O)O)cc1 as the molecule, how does the AC50 read?
**A.** The AC50 was 17 µM (active).

**Q.** For CCC(C)c1cc([N+](=O)[O-])cc([N+](=O)[O-])c1OC(=O)OC(C)C (stereo unspecified), which AC50 is on record?
**A.** Its AC50 is 5.81 µM (active).

**Q.** For [O-]n1ccccc1=S.[O-]n1ccccc1=S.[Zn+2], which AC50 is on record?
**A.** Its AC50 is 0.776 µM (active).

target: Nuclear receptor subfamily 1 group I member 2 (Homo sapiens) (UniProt O75469); test: NVS_NR_hPXR: NovaScreen (NVS) Nuclear Receptor Binding Assay for human Pregnane X Receptor (PXR) (AID 2283365);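 note: a drop in FRET signal versus DMSO baseline means the compound binds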
Sequence (O75469 whole entry, looked up): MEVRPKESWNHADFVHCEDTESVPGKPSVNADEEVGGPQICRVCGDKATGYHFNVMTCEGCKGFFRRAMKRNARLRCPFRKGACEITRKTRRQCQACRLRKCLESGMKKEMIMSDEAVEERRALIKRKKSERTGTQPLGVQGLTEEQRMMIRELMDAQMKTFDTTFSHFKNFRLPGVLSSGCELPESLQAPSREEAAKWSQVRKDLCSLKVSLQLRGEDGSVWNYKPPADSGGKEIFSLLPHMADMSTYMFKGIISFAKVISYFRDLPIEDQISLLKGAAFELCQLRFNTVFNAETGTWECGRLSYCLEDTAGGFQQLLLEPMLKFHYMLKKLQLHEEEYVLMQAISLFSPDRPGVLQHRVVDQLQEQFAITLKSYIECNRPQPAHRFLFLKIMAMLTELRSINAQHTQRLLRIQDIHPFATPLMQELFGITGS
Procedure, shortened: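 Cell-free binding assay with extracted human PXR protein, read by TR-FRET 2 h after dosing; loss of signal relative to DMSO baseline indicates binding. Primary screen at 25 uM in duplicate, actives retested in concentration series.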

**Q.** With OCCc1ccccc1 as the molecule, how does the outcome read?
**A.** The outcome was “inactive”.

**Q.** CCCCCCCC(=O)OCC(O)CO (stereo unspecified) was tested. Which outcome did it give?
**A.** Its outcome is “inactive”.

**Q.** How did the outcome turn out when O=C1NC2NC(=O)NC2N1 (stereo unspecified) was run?
**A.** Its outcome is “inactive”.

**Q.** With CCOC(=O)C1OC1c1ccccc1 (stereo unspecified) as the molecule, how does the outcome read?
**A.** The outcome was “inactive”.

**Q.** With O=P(O)(O)O as the molecule, how does the outcome read?
**A.** The outcome was “inactive”.

**Q.** CC(C)c1ccccc1O was tested. Which outcome did it give?
**A.** Its outcome is “inactive”.

**Q.** CSCCC=O was tested. Which outcome did it give?
**A.** Its outcome is “inactive”.

**Q.** Which outcome does the source give for Cc1ccc(S(N)(=O)=O)cc1 here?
**A.** The outcome was “inactive”.

**Q.** How did the outcome turn out when Clc1ccc(C(c2ccccc2Cl)C(Cl)Cl)cc1 (stereo unspecified) was run?
**A.** The outcome was “inactive”.

**Q.** Which outcome does the source give for O=C(O)c1ccc(O)cc1 here?
**A.** Its outcome is “inactive”.

**Q.** For CCCCCCCCCCCCN1CCCCCC1=O, which outcome is on record?
**A.** The outcome was “inactive”.

**Q.** Which outcome does the source give for CCCCCCCCN1CCCC1=O here?
**A.** Its outcome is “inactive”.

— PubChem BioAssay (EPA / NIEHS)
